The text below walks through data of PubChem BioAssay (NCI).

“And” between values parts separate entries of the source, which are not always exact repeats. Identical values can stand only once. Compounds without any hit were thinned out: in the full panel of roughly 83,000, 20% have a hit.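 Cell lines were cultured in 96-well plates, exposed to a single compound concentration, and assessed for percent growth 48 hours later.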 The source made the active and inactive calls. Rule for the calls: active = growth percent below 10; inactive = the rest.

Among the test systems are NCI-H23 lung; NCI-H226 lung; NCI-H322M lung; HOP-62 NSCLC; NCI-H460 lung; HOP-92 NSCLC; NCI-H522 lung; A549/ATCC NSCLC; 786-0 renal; COLO 205 colon.
Common to all, as to assay: NCI-60 one-dose screen, 48 h (100 = growth as untreated, 0 = no growth, -100 = all killed)
What all share (details): 10 µM unless noted

For `O=C(/C=C/C12c3ccccc3C(c3ccccc31)C1C(=O)NC(=O)C12)c1ccncc1` (centres undefined), the growth was 23.2% (inactive) with NCI-H23 lung; 78.9% (inactive) in the test on NCI-H226 lung; 35.6% (inactive) in the test on NCI-H322M lung; 4.78% (active) in the test with HOP-62 NSCLC; 24.9% (inactive) in the test on NCI-H460 lung; 23.6% (inactive) with HOP-92 NSCLC. Further, the growth with NCI-H522 lung was 28.5% (inactive); in the test on A549/ATCC NSCLC it was 86.1% (inactive); with 786-0 renal, 20.6% (inactive); in the test with COLO 205 colon, 78.2% (inactive).
Regarding `Cc1c(C(=O)OCCCCOC(=O)c2c(C)n(C)c3scc[n+]23)[n+]2ccsc2n1C`, the growth with NCI-H23 lung is 101% (inactive); in the test with NCI-H226 lung it was 91.1% (inactive); with HOP-62 NSCLC it was 109% (inactive); in the test on NCI-H460 lung it was 108% (inactive); in the test on HOP-92 NSCLC, 88.9% (inactive); in the test on NCI-H522 lung, 99.6% (inactive). Further, the growth in the test on A549/ATCC NSCLC is 90.2% (inactive); in the test with 786-0 renal, 112% (inactive); in the test with COLO 205 colon it was 119% (inactive).
In the case of `O=C(NNc1ccccc1)c1ccccc1`, the growth with NCI-H23 lung was 98.2% (inactive) and 95.8% (inactive); with NCI-H226 lung, 93% (inactive) and 105% (inactive); in the test on HOP-62 NSCLC, 99.1% (inactive) and 47.3% (inactive); in the test on NCI-H460 lung, 85.1% (inactive); with HOP-92 NSCLC, 102% (inactive) and 95.2% (inactive); in the test on NCI-H522 lung, 48.1% (inactive). Moreover, the growth was 72.5% (inactive) and 64.1% (inactive) with A549/ATCC NSCLC; 86.1% (inactive) and 64.6% (inactive) in the test on 786-0 renal; 95% (inactive) and 65.3% (inactive) with COLO 205 colon.
Take `COC1=CC(=O)C(OC)=C(O)C1=O`: the growth in the test with NCI-H23 lung was 99.1% (inactive); in the test on NCI-H226 lung, 102% (inactive); with HOP-62 NSCLC, 97.9% (inactive); in the test on NCI-H460 lung, 106% (inactive); with HOP-92 NSCLC, 106% (inactive); in the test with NCI-H522 lung, 96.5% (inactive). Further, the growth in the test on A549/ATCC NSCLC was 105% (inactive); in the test with 786-0 renal it was 95.7% (inactive).
As for `OCCN1CCN(CC/C=C2\c3ccccc3Sc3ccc(Cl)cc32)CC1`, the growth with NCI-H23 lung is 50.7% (inactive) and 82.9% (inactive); in the test with NCI-H226 lung, 88.2% (inactive) and 110% (inactive); with HOP-62 NSCLC, -34.7% (active) and -66.1% (active); with NCI-H460 lung, 2.77% (active) and -25% (active); in the test with HOP-92 NSCLC, 10.9% (inactive) and -12.9% (active); in the test on NCI-H522 lung it was 37.9% (inactive) and 13.3% (inactive). In addition, the growth is 60% (inactive) and 38.2% (inactive) in the test with A549/ATCC NSCLC; 38.6% (inactive) with 786-0 renal; -75.6% (active) and -87.3% (active) with COLO 205 colon.
Consider `CC[C@@H]1NC(=O)[C@H]([C@H](O)[C@H](C)C/C=C/c2ccc(CN3C(=O)C(C)=C(C)C3=O)cc2)N(C)C(=O)[C@H](C(C)C)N(C)C(=O)[C@H](CC(C)C)N(C)C(=O)[C@H](CC(C)C)N(C)C(=O)[C@@H](C)NC(=O)[C@H](C)NC(=O)[C@H](CC(C)C)N(C)C(=O)[C@H](C(C)C)NC(=O)[C@H](CC(C)C)N(C)C(=O)CN(C)C1=O`, for which the growth in the test with NCI-H23 lung is 82.6% (inactive); in the test on NCI-H226 lung, 65% (inactive); in the test on HOP-62 NSCLC, 70.7% (inactive); with NCI-H460 lung, 80.7% (inactive); in the test with HOP-92 NSCLC, 68.8% (inactive); in the test with NCI-H522 lung, 61.9% (inactive). Further, the growth in the test on A549/ATCC NSCLC is 58.1% (inactive); in the test on 786-0 renal, 97.6% (inactive); in the test on COLO 205 colon, 72.8% (inactive).
In the case of `O=Nc1c(O)ccc2ccccc12`, the growth is 89.7% (inactive) with NCI-H23 lung; 93.2% (inactive) and 97.4% (inactive) in the test with NCI-H226 lung; 117% (inactive) and 101% (inactive) in the test with HOP-62 NSCLC; 96.4% (inactive) and 106% (inactive) in the test on NCI-H460 lung; 66% (inactive) and 87.1% (inactive) with HOP-92 NSCLC; 41.8% (inactive) and 86.2% (inactive) in the test on NCI-H522 lung. In addition, the growth is 72.2% (inactive) and 100% (inactive) in the test on A549/ATCC NSCLC; 92.1% (inactive) and 104% (inactive) in the test on 786-0 renal; 71.1% (inactive) and 110% (inactive) in the test on COLO 205 colon.
As to `N#CC1C(=O)c2ccccc2C1c1ccccc1` (centres undefined), the growth was 97.4% (inactive) and 102% (inactive) in the test with NCI-H23 lung; 105% (inactive) and 96.7% (inactive) with NCI-H322M lung; 98.8% (inactive) and 107% (inactive) in the test on HOP-62 NSCLC; 114% (inactive) and 105% (inactive) with NCI-H460 lung; 75.2% (inactive) and 84.7% (inactive) in the test on HOP-92 NSCLC; 96.4% (inactive) and 99% (inactive) in the test with NCI-H522 lung. Moreover, the growth with A549/ATCC NSCLC was 102% (inactive); in the test with 786-0 renal, 93.1% (inactive) and 89.8% (inactive); in the test on COLO 205 colon it was 115% (inactive).
For the compound `CCCCCCCCCCCCCCCC[N+](C)(C)CCN(Cc1ccc(OC)cc1)c1ncccn1`, the growth is 41.5% (inactive) in the test on NCI-H23 lung; 48.3% (inactive) and 60.2% (inactive) with NCI-H226 lung; -100% (active) and 65.2% (inactive) with HOP-62 NSCLC; -84.1% (active) and 67.4% (inactive) in the test on NCI-H460 lung; -66.1% (active) and 15.6% (inactive) with HOP-92 NSCLC; -91.2% (active) and 23.4% (inactive) with NCI-H522 lung. The growth is -86.1% (active) and 54.4% (inactive) in the test with A549/ATCC NSCLC; -33.7% (active) and 61.9% (inactive) with 786-0 renal; -100% (active) and 33.1% (inactive) in the test on COLO 205 colon.
For the compound `CCN1CCN(C(=O)[C@]23CC[C@@H](C)[C@H](C)[C@@H]2C2=CC[C@@H]4[C@@]5(C)CCC(=O)C(C)(C)[C@@H]5CC[C@@]4(C)[C@]2(C)CC3)CC1`, the growth was 21.4% (inactive) with NCI-H23 lung; 35.7% (inactive) in the test on NCI-H226 lung; 9.82% (active) in the test on HOP-62 NSCLC; -55.1% (active) in the test on NCI-H460 lung; -5.58% (active) in the test with HOP-92 NSCLC; -53.4% (active) in the test with NCI-H522 lung. Moreover, the values for the growth in the test on A549/ATCC NSCLC, in the test on 786-0 renal and in the test with COLO 205 colon were 19.9% (inactive), -40.1% (active) and -50.9% (active), respectively.
As to `CC(=O)OC[C@]12CCC(C)(C)C=C1[C@H]1CC[C@@H]3[C@@]4(C)CCCNC(C)(C)[C@@H]4CC[C@@]3(C)[C@]1(C)CC2`, the growth with NCI-H23 lung was 65% (inactive); in the test with NCI-H226 lung, 77.9% (inactive); with HOP-62 NSCLC it was 91.8% (inactive); in the test with NCI-H460 lung, 49.4% (inactive); with HOP-92 NSCLC it was 83% (inactive); with NCI-H522 lung, 39.4% (inactive). Moreover, the growth is 83% (inactive) with A549/ATCC NSCLC, 82.2% (inactive) in the test on 786-0 renal and 1.01% (active) in the test on COLO 205 colon.
